This is an account of results in PubChem BioAssay AID1494157 (National Center for Advancing Translational Sciences (NCATS), 2020).

Structures are written as SMILES. Results filed as inconclusive are left out. Values without a mark were called inactive. The source made the active and inactive calls. Calls follow the shape of the full dose curve.

The nature of the assay: Confirmatory qHTS for inhibitors of MERS-S pseudo-typed particle cell entry. The conditions noted are these: MERS-S pseudotyped particle entry, luciferase reporter; series mostly up to 57.1 µM; activity change, negative = inhibition: at the top concentration. For orientation: Quantitative high-throughput screening tests each substance at several concentrations.
Take `Cc1nnc2n1-c1sc(CCc3ccc(CC(C)C)cc3)cc1C(c1ccccc1Cl)=NC2C` (stereo not drawn): the Potency is 27.1 µM (active). Regarding `COc1cccc2c1C(=O)c1c(O)c3c(c(O)c1C2=O)C[C@@](O)(C(=O)CO)C[C@@H]3O[C@H]1C[C@H](N)[C@@H](O)[C@H](C)O1`, the Potency was 3.83 µM (active). As to `Cc1ccc(NC(=O)c2ccc(CN3CCN(C)CC3)cc2)cc1Nc1nccc(-c2cccnc2)n1`, the Potency was 13.6 µM (active). Still for that read-out and setting: for `CNCCCC12CCC(c3ccccc31)c1ccccc12` the value was 21.5 µM (active). As to `CC(=O)OCC1=C(C(=O)O)N2C(=O)[C@@H](NC(=O)Cc3cccs3)[C@H]2SC1`, the “activity change, negative = inhibition” value was 0%. As to `CC(CN(C)C)CN1c2ccccc2CCc2ccccc21` (stereo not drawn), the Potency was 17.1 µM (active). Same read-out and setting: for `CC(C)C(=O)Oc1ccc(CO)cc1[C@H](CCN(C(C)C)C(C)C)c1ccccc1` the value was 19.2 µM (active).

In the case of `CCCCN=C(N)N=C(N)N`, the “activity change, negative = inhibition” value was 0%.

With `Nc1ccn([C@@H]2O[C@H](CO)[C@@H](O)C2(F)F)c(=O)n1`, the Potency is 0.215 µM (active).

`CCN(CC)CCNC(=O)c1c(C)[nH]c(/C=C2\C(=O)Nc3ccc(F)cc32)c1C`: the Potency was 4.29 µM (active). As to `O=c1ccc2ccccc2o1`, the “activity change, negative = inhibition” value was 0%.

Take `Oc1c(Cl)cc(Cl)c(Cl)c1Cc1c(O)c(Cl)cc(Cl)c1Cl`: the Potency was 0.857 µM (active). The same measure, in the same setting: for `CN1CCC(=C2c3ccccc3C=Cc3ccccc32)CC1` the value was 19.2 µM (active); for `COc1ccc2cc1Oc1ccc(cc1)C[C@H]1c3c(cc4c(c3Oc3cc5c(cc3OC)CCN(C)[C@@H]5C2)OCO4)CCN1C`, 1.71 µM (active). For `C[C@@H](c1nc(-c2ccc(C#N)cc2)cs1)[C@](O)(Cn1cncn1)c1cc(F)ccc1F`, the Potency is 5.41 µM (active). The same measure, in the same setting: for `O=C(Nc1ccc(Cl)cc1)Nc1ccc(Cl)c(C(F)(F)F)c1` the value was 10.8 µM (active); for `CC(=O)N1CCN(c2ccc(OC[C@H]3CO[C@](Cn4ccnc4)(c4ccc(Cl)cc4Cl)O3)cc2)CC1`, 7.64 µM (active); for `CN1CCC[C@@H]1CCO[C@](C)(c1ccccc1)c1ccc(Cl)cc1`, 7.64 µM (active). On the same count and under the same terms, for `CN(C)[C@@H](CCOc1cccc2ccccc12)c1ccccc1` the value was 12.1 µM (active). For the compound `Cc1c(N)nc(C(CC(N)=O)NCC(N)C(N)=O)nc1C(=O)NC(C(=O)NC(C)C(O)C(C)C(=O)NC(C(=O)NCCc1nc(-c2nc(C(=O)NCCCN[C@@H](C)c3ccccc3)cs2)cs1)C(C)O)C(O[C@@H]1O[C@@H](CO)[C@@H](O)[C@H](O)[C@@H]1O[C@H]1O[C@H](CO)[C@@H](O)[C@H](OC(N)=O)[C@@H]1O)c1cnc[nH]1` (stereo partly drawn), the “activity change, negative = inhibition” value was -15%. For `CCCCCCCCCCCCOCCOCCOCCOCCOCCOCCOCCOCCOCCO`, the Potency is 7.64 µM (active). As to `CCOc1cc2ncc(C#N)c(Nc3ccc(OCc4ccccn4)c(Cl)c3)c2cc1NC(=O)/C=C/CN(C)C`, the activity change, negative = inhibition was -18.9% [at 11.2 µM]. Take `C[C@H]1[C@H](OC(=O)CCC(=O)O)O[C@@H]2O[C@@]3(C)CC[C@H]4[C@H](C)CC[C@@H]1[C@@]24OO3`: the Potency was 0.857 µM (active). With `CO[C@@]12[C@H](COC(N)=O)C3=C(C(=O)C(C)=C(N)C3=O)N1C[C@@H]1N[C@@H]12`, the Potency was 0.961 µM (active).

Take `Cc1cc(-n2c(=O)[nH]c(=O)n(C)c2=O)ccc1Oc1ccc(S(=O)(=O)C(F)(F)F)cc1`: the Potency was 6.81 µM (active). As to `COC(=O)C[C@](O)(CCCC(C)(C)O)C(=O)O[C@@H]1C(OC)=C[C@]23CCCN2CCc2cc4c(cc2[C@H]13)OCO4`, the Potency is 0.607 µM (active).

With `Cc1nnc(C(=O)NC(C)(C)c2nc(C(=O)NCc3ccc(F)cc3)c(O)c(=O)n2C)o1`, the Potency was 0.0043 µM (active). The same measure, in the same setting: for `CC(C)OC(=O)OCOP(=O)(CO[C@H](C)Cn1cnc2c(N)ncnc21)OCOC(=O)OC(C)C` the value was 0.0192 µM (active).
